Compounds without any hit were thinned out: in the full panel of roughly 79,000, 15% have a hit. Active and inactive are the calls of the source. No stated cut-off is given here; in the data, active means growth inhibition above about 70%; inactive means the rest.

The results in this text go back to PubChem BioAssay (NCI).

The nature of this test: NCI Yeast Anticancer Drug Screen. Data for the mgt1 strain (AID 153). Particulars: S. cerevisiae mgt1 mutant growth inhibition; at 1.2 µM; hits give high values. Summed up:
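Compounds were applied to mgt1 mutant yeast, and growth was then compared against vehicle-treated control cultures to give percent inhibition.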
For `CSc1nnc(SC)nn1`, the growth inhibition is 8% (inactive).

Consider `COc1cc(/C=C2\CCC/C(=C\c3ccc(O)c(OC)c3)C2=O)ccc1O`, for which the growth inhibition was 0% (inactive).

Regarding `CN(C)CCNC(=O)c1cccc2cc([N+](=O)[O-])ccc12`, the growth inhibition was -1% (inactive).

Turning to `CCC(C)(C)c1ccc(Oc2cccc(C(=O)O)c2)cc1`, the growth inhibition was -4% (inactive).

As for `CCCCCCSc1ncnc2[nH]ncc12`, the growth inhibition is -2% (inactive).

For the molecule `CC(=O)Nc1ccc(/C=C/[N+](=O)[O-])cc1`, the growth inhibition was -2% (inactive).

Turning to `CCOC(=O)c1[nH]n(-c2ccccc2)c(=O)c1C=NC(=S)C(N)=S`, the growth inhibition was -6% (inactive).

`CCCC(O)C1CC(C(C)C)CCC1C` (centres undefined): the growth inhibition is -2% (inactive).

As to `O=[n+]1c2ccccc2n([O-])c2cc(Br)ccc21`, the growth inhibition was 5% (inactive).

Consider `CN(C)CCNC(=O)c1cccc2c1Oc1c(cccc1[N+](=O)[O-])O2`, for which the growth inhibition was 9% (inactive).

Take `Nc1ncc(-c2ccc(Br)cc2)s1`: the growth inhibition was 1% (inactive).

As for `Cc1cc2cc3cc(C)c(N)cc3nc2cc1N`, the growth inhibition was -61% (inactive).

Turning to `CC12C(=O)OC(=O)C(c3ccccc31)c1ccccc12`, the growth inhibition is -7% (inactive).

Regarding `c1ccc2c(OCC3CO3)cccc2c1` (centres undefined), the growth inhibition was -1% (inactive).

On to `CCOC(=N)c1ccc(O)c(OC)c1`, for which the growth inhibition is -2% (inactive).

`Nc1cc(N)c(N=Nc2cccc3c(S(=O)(=O)O)cccc23)cc1N=Nc1cc([N+](=O)[O-])ccc1O`: the growth inhibition is -19% (inactive).

As to `COC(=O)Oc1cc(Cl)c(Cl)cc1Cl`, the growth inhibition was -1% (inactive).

Regarding `O=C(O)C1CC(c2ccccc2)=NN1c1ccccc1` (centres undefined), the growth inhibition was -48% (inactive).

For the molecule `COc1cc([C@@H]2c3cc4c(cc3[C@@H](Nc3ccc(NC(=O)c5cc([N+](=O)[O-])cn5C)cc3)[C@H]3COC(=O)[C@H]23)OCO4)cc(OC)c1O`, the growth inhibition was -3% (inactive).
